Measured values as given in article PMC7862700, “An all-to-all approach to the identification of sequence-specific readers for epigenetic DNA modifications on cytosine”.

Assays:
Assay in all cases: DAPPL (digital affinity profiling via proximity ligation, sequencing); 10 mM Tris-HCl pH 7.5, 50 mM NaCl, 1 mM DTT, 4% glycerol, room temperature, 30 min; GST-TFs on glutathione beads, 16-mer random dsDNA library, 0.1% formaldehyde crosslink after washing; high values mean tight binding
Conditions in all cases: protein: recombinant; tags: N-terminal GST; dsDNA, one strand shown
ELK4 = molecular target: T1, ELK4 (Homo sapiens, UniProt P28324-2 1-405)
T1 sequence: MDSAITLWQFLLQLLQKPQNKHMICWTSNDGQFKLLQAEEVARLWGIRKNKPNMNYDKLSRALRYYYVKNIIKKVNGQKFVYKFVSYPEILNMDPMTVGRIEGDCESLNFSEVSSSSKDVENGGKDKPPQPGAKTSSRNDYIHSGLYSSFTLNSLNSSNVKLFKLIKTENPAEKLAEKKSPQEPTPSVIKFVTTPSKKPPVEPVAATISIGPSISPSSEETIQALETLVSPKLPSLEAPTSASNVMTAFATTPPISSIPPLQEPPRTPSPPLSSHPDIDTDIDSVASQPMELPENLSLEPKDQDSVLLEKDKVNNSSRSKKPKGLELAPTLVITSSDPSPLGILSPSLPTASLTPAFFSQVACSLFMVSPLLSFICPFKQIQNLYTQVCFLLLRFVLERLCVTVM
Outline: (§1)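 Pools of DNA-barcoded human transcription factors, expressed in yeast as GST fusions on glutathione beads and combined with a tag-only sample, were incubated with 200 nmole of a 16-mer random double-stranded DNA library. Incubation took 30 min at room temperature in Tris/NaCl/DTT/glycerol buffer and was followed by washing, 0.1% formaldehyde crosslinking, proximity ligation (BsaI/T4 ligase, 1 h, 37 °C), PCR amplification and sequencing on an Illumina NextSeq500. Binding signal is the ratio of a hexamer's read frequency for a factor to its frequency for the tag-only sample.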

ELF3 = molecular target: T2, ELF3 (Homo sapiens, UniProt P78545 1-371)
T2 sequence: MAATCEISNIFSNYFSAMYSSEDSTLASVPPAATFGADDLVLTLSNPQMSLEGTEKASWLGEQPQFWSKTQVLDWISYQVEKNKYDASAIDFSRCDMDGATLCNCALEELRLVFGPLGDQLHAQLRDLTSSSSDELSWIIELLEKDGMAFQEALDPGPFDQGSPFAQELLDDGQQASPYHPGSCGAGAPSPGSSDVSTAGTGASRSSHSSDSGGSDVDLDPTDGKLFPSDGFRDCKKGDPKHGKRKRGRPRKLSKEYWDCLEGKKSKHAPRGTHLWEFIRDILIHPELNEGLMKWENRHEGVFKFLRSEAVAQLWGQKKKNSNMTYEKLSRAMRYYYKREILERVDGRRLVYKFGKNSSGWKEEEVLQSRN
Outline: as §1

ETV7 = molecular target: T3, ETV7 (Homo sapiens, UniProt Q9Y603 1-341)
T3 sequence: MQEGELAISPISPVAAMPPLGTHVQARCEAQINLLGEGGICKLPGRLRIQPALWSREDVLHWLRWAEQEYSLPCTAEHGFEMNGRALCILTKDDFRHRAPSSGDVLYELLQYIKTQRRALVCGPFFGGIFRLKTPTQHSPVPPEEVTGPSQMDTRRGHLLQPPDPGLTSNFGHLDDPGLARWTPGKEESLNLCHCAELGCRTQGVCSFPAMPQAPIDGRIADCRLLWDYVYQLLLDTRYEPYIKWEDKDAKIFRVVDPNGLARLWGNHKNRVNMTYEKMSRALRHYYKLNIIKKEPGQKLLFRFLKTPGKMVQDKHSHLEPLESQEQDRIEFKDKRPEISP
Outline: as §1

ELF5 = molecular target: T4, ELF5 (Homo sapiens, UniProt Q9UKW6-2 1-255)
T4 sequence: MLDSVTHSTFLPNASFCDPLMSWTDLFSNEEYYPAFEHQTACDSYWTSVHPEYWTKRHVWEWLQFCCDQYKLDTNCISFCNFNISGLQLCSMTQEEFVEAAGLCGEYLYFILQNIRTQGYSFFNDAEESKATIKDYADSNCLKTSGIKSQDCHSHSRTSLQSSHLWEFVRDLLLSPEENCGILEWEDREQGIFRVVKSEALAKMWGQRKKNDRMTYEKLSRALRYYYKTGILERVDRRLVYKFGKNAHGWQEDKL
Outline: as §1

ETV2 = molecular target: T5, ETV2 (Homo sapiens, UniProt O00321 1-342)
T5 sequence: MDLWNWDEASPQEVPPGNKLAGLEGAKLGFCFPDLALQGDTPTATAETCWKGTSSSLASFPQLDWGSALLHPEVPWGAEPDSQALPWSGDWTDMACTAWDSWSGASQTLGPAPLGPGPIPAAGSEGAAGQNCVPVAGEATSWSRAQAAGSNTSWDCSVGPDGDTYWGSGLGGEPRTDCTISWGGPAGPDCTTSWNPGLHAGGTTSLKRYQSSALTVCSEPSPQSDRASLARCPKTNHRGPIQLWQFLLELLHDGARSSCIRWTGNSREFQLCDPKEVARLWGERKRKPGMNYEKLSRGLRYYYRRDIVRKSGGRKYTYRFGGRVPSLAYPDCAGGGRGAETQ
Outline: as §1

CRX = CRX (Homo sapiens, UniProt O43186 1-299)
Outline: as §1

Sequence of CRX (O43186 whole entry): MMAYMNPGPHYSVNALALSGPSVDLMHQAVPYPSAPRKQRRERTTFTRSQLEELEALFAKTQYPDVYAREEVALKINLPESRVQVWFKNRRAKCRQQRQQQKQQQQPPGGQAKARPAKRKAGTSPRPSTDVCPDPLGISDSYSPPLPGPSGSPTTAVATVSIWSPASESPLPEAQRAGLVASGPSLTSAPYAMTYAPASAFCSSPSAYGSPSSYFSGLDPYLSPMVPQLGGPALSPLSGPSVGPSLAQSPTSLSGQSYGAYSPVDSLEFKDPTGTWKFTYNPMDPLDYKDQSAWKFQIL

CGGCCT
binding signal (ELK4): 1.13 fold enrichment (6-mer frequency, TF over GST control) | binding signal (ELF3): 1.03 fold enrichment (6-mer frequency, TF over GST control) | binding signal (ETV7): 1.23 fold enrichment (6-mer frequency, TF over GST control)

TGGTCA
binding signal (ELK4): 1.04 fold enrichment (6-mer frequency, TF over GST control) | binding signal (ELF3): 1.1 fold enrichment (6-mer frequency, TF over GST control)

TTGCCG
binding signal (ELK4): 1 fold enrichment (6-mer frequency, TF over GST control) | binding signal (ELF3): 1.09 fold enrichment (6-mer frequency, TF over GST control) | binding signal (ETV7): 1.22 fold enrichment (6-mer frequency, TF over GST control) | binding signal (ELF5): 1.07 fold enrichment (6-mer frequency, TF over GST control)

CGCCCG
binding signal (ELK4): 1.09 fold enrichment (6-mer frequency, TF over GST control) | binding signal (ELF3): 1.14 fold enrichment (6-mer frequency, TF over GST control) | binding signal (ETV7): 1.08 fold enrichment (6-mer frequency, TF over GST control) | binding signal (ELF5): 1.16 fold enrichment (6-mer frequency, TF over GST control)

CATACG
binding signal (ELK4): 1.07 fold enrichment (6-mer frequency, TF over GST control) | binding signal (ELF3): 1.07 fold enrichment (6-mer frequency, TF over GST control) | binding signal (ELF5): 1.06 fold enrichment (6-mer frequency, TF over GST control)

AGCAAC
binding signal (ELK4): 1.12 fold enrichment (6-mer frequency, TF over GST control) | binding signal (ETV7): 1.1 fold enrichment (6-mer frequency, TF over GST control) | binding signal (ELF5): 1.07 fold enrichment (6-mer frequency, TF over GST control)

ATGCCG
binding signal (ELK4): 1.15 fold enrichment (6-mer frequency, TF over GST control) | binding signal (ELF5): 1.13 fold enrichment (6-mer frequency, TF over GST control)

GGTTTT
binding signal (ELK4): 1.03 fold enrichment (6-mer frequency, TF over GST control) | binding signal (ETV2): 1.2 fold enrichment (6-mer frequency, TF over GST control) | binding signal (ELF3): 1.14 fold enrichment (6-mer frequency, TF over GST control) | binding signal (CRX): 1.19 fold enrichment (6-mer frequency, TF over GST control) | binding signal (ETV7): 1.1 fold enrichment (6-mer frequency, TF over GST control) | binding signal (ELF5): 1.12 fold enrichment (6-mer frequency, TF over GST control)

CCATGC
binding signal (ELK4): 1.13 fold enrichment (6-mer frequency, TF over GST control) | binding signal (ELF3): 1.18 fold enrichment (6-mer frequency, TF over GST control) | binding signal (ETV7): 1.1 fold enrichment (6-mer frequency, TF over GST control) | binding signal (ELF5): 1.03 fold enrichment (6-mer frequency, TF over GST control)

ACGTTG
binding signal (ELK4): 1.12 fold enrichment (6-mer frequency, TF over GST control) | binding signal (ETV7): 1.1 fold enrichment (6-mer frequency, TF over GST control) | binding signal (ELF5): 1.02 fold enrichment (6-mer frequency, TF over GST control)

ATGGTG
binding signal (ELK4): 1.17 fold enrichment (6-mer frequency, TF over GST control) | binding signal (ELF3): 1.07 fold enrichment (6-mer frequency, TF over GST control) | binding signal (ELF5): 1.02 fold enrichment (6-mer frequency, TF over GST control)

GCTGCC
binding signal (ELK4): 1.2 fold enrichment (6-mer frequency, TF over GST control) | binding signal (ETV7): 1.04 fold enrichment (6-mer frequency, TF over GST control) | binding signal (ELF5): 1.09 fold enrichment (6-mer frequency, TF over GST control)

ACCACA
binding signal (ELK4): 1.13 fold enrichment (6-mer frequency, TF over GST control) | binding signal (ELF3): 1.02 fold enrichment (6-mer frequency, TF over GST control) | binding signal (ELF5): 1.09 fold enrichment (6-mer frequency, TF over GST control)

TCAACA
binding signal (ELK4): 1.03 fold enrichment (6-mer frequency, TF over GST control) | binding signal (ELF3): 1.12 fold enrichment (6-mer frequency, TF over GST control) | binding signal (ELF5): 1 fold enrichment (6-mer frequency, TF over GST control)

TTGGTC
binding signal (ELK4): 1.15 fold enrichment (6-mer frequency, TF over GST control) | binding signal (ETV7): 1.18 fold enrichment (6-mer frequency, TF over GST control) | binding signal (ELF5): 1.04 fold enrichment (6-mer frequency, TF over GST control)

GTCCCA
binding signal (ELK4): 1.13 fold enrichment (6-mer frequency, TF over GST control) | binding signal (ELF3): 1.08 fold enrichment (6-mer frequency, TF over GST control) | binding signal (ETV7): 1.13 fold enrichment (6-mer frequency, TF over GST control) | binding signal (ELF5): 1.12 fold enrichment (6-mer frequency, TF over GST control)

GTTGAT
binding signal (ELK4): 1.17 fold enrichment (6-mer frequency, TF over GST control) | binding signal (CRX): 1.1 fold enrichment (6-mer frequency, TF over GST control) | binding signal (ELF5): 1.05 fold enrichment (6-mer frequency, TF over GST control)

CCACCT
binding signal (ELK4): 1.21 fold enrichment (6-mer frequency, TF over GST control) | binding signal (ELF3): 1.3 fold enrichment (6-mer frequency, TF over GST control) | binding signal (ELF5): 1.09 fold enrichment (6-mer frequency, TF over GST control)

CCGATG
binding signal (ELK4): 1.07 fold enrichment (6-mer frequency, TF over GST control) | binding signal (ELF3): 1.11 fold enrichment (6-mer frequency, TF over GST control) | binding signal (ETV7): 1.1 fold enrichment (6-mer frequency, TF over GST control)

TGGTGC
binding signal (ELK4): 1.14 fold enrichment (6-mer frequency, TF over GST control) | binding signal (ETV7): 1.07 fold enrichment (6-mer frequency, TF over GST control) | binding signal (ELF5): 1.02 fold enrichment (6-mer frequency, TF over GST control)

CCGCTG
binding signal (ELK4): 1.2 fold enrichment (6-mer frequency, TF over GST control) | binding signal (ELF3): 1.01 fold enrichment (6-mer frequency, TF over GST control) | binding signal (ETV7): 1.16 fold enrichment (6-mer frequency, TF over GST control) | binding signal (ELF5): 1.03 fold enrichment (6-mer frequency, TF over GST control)

AAGGCA
binding signal (ELK4): 1.03 fold enrichment (6-mer frequency, TF over GST control) | binding signal (ETV7): 1.05 fold enrichment (6-mer frequency, TF over GST control) | binding signal (ELF5): 1.05 fold enrichment (6-mer frequency, TF over GST control)

ACATGG
binding signal (ELK4): 1.22 fold enrichment (6-mer frequency, TF over GST control) | binding signal (ELF3): 1.17 fold enrichment (6-mer frequency, TF over GST control) | binding signal (ETV7): 1.08 fold enrichment (6-mer frequency, TF over GST control) | binding signal (ELF5): 1.1 fold enrichment (6-mer frequency, TF over GST control)

TGCCAA
binding signal (ELK4): 1.06 fold enrichment (6-mer frequency, TF over GST control) | binding signal (ELF3): 1.17 fold enrichment (6-mer frequency, TF over GST control) | binding signal (ETV7): 1.01 fold enrichment (6-mer frequency, TF over GST control) | binding signal (ELF5): 1.1 fold enrichment (6-mer frequency, TF over GST control)

GCGCGC
binding signal (ELK4): 1.1 fold enrichment (6-mer frequency, TF over GST control) | binding signal (ELF3): 1.05 fold enrichment (6-mer frequency, TF over GST control) | binding signal (ETV7): 1.05 fold enrichment (6-mer frequency, TF over GST control)

TGGACC
binding signal (ELK4): 1.03 fold enrichment (6-mer frequency, TF over GST control) | binding signal (ELF3): 1.19 fold enrichment (6-mer frequency, TF over GST control) | binding signal (ETV7): 1.03 fold enrichment (6-mer frequency, TF over GST control)

CCACAC
binding signal (ELK4): 1.04 fold enrichment (6-mer frequency, TF over GST control)

CATCGC
binding signal (ELK4): 1.14 fold enrichment (6-mer frequency, TF over GST control) | binding signal (ETV7): 1.11 fold enrichment (6-mer frequency, TF over GST control) | binding signal (ELF5): 1.03 fold enrichment (6-mer frequency, TF over GST control)

GGGTTC
binding signal (ELK4): 1 fold enrichment (6-mer frequency, TF over GST control) | binding signal (ELF3): 1.02 fold enrichment (6-mer frequency, TF over GST control) | binding signal (ELF5): 1.1 fold enrichment (6-mer frequency, TF over GST control)

GTCTTG
binding signal (ELK4): 1.02 fold enrichment (6-mer frequency, TF over GST control) | binding signal (ETV7): 1.19 fold enrichment (6-mer frequency, TF over GST control)

GTCTAC
binding signal (ELK4): 1 fold enrichment (6-mer frequency, TF over GST control) | binding signal (ELF5): 1.08 fold enrichment (6-mer frequency, TF over GST control)

AAGGGT
binding signal (ELK4): 1.15 fold enrichment (6-mer frequency, TF over GST control) | binding signal (ETV7): 1.1 fold enrichment (6-mer frequency, TF over GST control) | binding signal (ELF5): 1.04 fold enrichment (6-mer frequency, TF over GST control)
